# Assay outcomes (PubChem)
# HT1080 IDH1KD tx – HT-1080 IDH1 knockdown cell toxicity (counter line) | HT-1080 IDH1 knockdown viability, ATP luminescence, 48 h | Potency, µM (highest dose often 46.1 µM), for the others: at the highest dose activity, negative = toxicity, hits mostly cytotoxic | 360,000 tested, 2% active;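 note: 0% = DMSO wells and -100% = cell-free medium wells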
#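 In this qHTS, HT-1080 cells depleted of IDH1 are exposed for 48 h at 37 °C to compound titrations. Toxicity is scored from CellTiter-Glo luminescence, with DMSO as full viability and medium alone as none.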
# HT1080-NT tox – kills 2HG-producing HT-1080-NT fibrosarcoma cells | HT-1080-NT fibrosarcoma viability, CellTiter-Glo ATP luminescence, 48 h | Potency, µM (series often up to 46.1 µM), for the others: top-dose activity, negative = less viability, usual class: cytotoxic | 360,000 tested, 1.6% active | AID 686970;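 note: NT is the 2HG producing partner of a matched IDH1 knockdown line; 0% = DMSO-treated cells and -100% = media-only wells without cells; nearly all actives have a fitted effect of over 55% in size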
#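 Viability of the 2HG-overproducing fibrosarcoma line after 48 hours of compound exposure at 37 degrees C was determined by luminescence with CellTiter-Glo, and concentration-effect curves were then fitted and categorized.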
# KB-V1 cytotox – kills drug-selected multidrug resistant KB-V1 cells; KB-V1 MDR cells viability, CellTiter-Glo, 72 h; Potency, µM (doses to about 46.1 µM), usual class: cytotoxic; 400,000 tested, 3.4% active; AID 1347076; note: nearly all actives have a fitted effect of over 60% in size
#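 Potencies derive from concentration-effect curves fitted to normalized luminescence (CellTiter-Glo) of KB-V1 cells treated for 72 h at 37 degrees C in phenol-red-free DMEM containing 10% FBS.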
# KB-3-1 tox – kills parental KB-3-1 adenocarcinoma cells; KB-3-1 viability, CellTiter-Glo ATP luminescence, 72 h; Potency, µM (series often up to 46.1 µM), actives largely listed as cytotoxic; 400,000 tested, 1.4% active; AID 1347075; note: nearly all actives have a fitted effect of over 60% in size
#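 Cytotoxicity measured as CellTiter-Glo luminescence after 72 h at 37 C. Compound titrations were pinned onto drug-naive KB-3-1 parental adenocarcinoma cells grown in DMEM with 10% FBS, and normalized data fitted to concentration-response curves.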
# TDP1 cell noCPT – qHTS for Inhibitors of human tyrosyl-DNA phosphodiesterase 1 (TDP1): qHTS in cells in absence of CPT; AID 686978, 2013; DT40 Tdp1-/- hTDP1 cells, no CPT, ATP luminescence, 48 h; Potency, µM (top dose mostly 46.2 µM), for the others: top-dose activity change, negative = growth inhibition, usual class: inhibitors; 420,000 tested, 15% active; note: nearly all actives have a fitted effect of over 55% in size
#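 DT40 Tdp1-/-;hTDP1 cells, no CPT (DMSO vehicle only), 400 cells/well; compounds pin-transferred; ≥48 hr, 37 °C; CellTiter-Glo 30 min RT dark, luminescence read.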
# DT40 TDP1 CPT – DT40-hTDP1 cell growth loss with CPT; chicken DT40 Tdp1-/-;hTDP1 cells + 20 nM CPT, ATP luminescence, 48 h; Potency, µM (series often up to 46.2 µM), for inactives: top-dose activity change, negative = growth inhibition, actives largely listed as inhibitors; 420,000 tested, 12% active; AID 686979; note: nearly all actives have a fitted effect of over 55% in size
#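 Chicken DT40 Tdp1-/- cells complemented with human TDP1, 400 cells/well, exposed to compounds plus 20 nM camptothecin for at least 48 h at 37 C; viability read as ATP content by CellTiter-Glo luminescence.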
# Active calls of the source: *; i = inactive; ? = inconclusive; . = no result given; [ ] = another dose, or the depositor's remark. Shown are actives, neighbours in structure and some others; about 19% of the full set was active somewhere. Calls come from the whole dose curve; as a rule, active = well fitted curve in the direction sought with a large enough effect; inconclusive = small, poorly fitted or top-dose-only effect, or another doubt; inactive = no such curve, though single readings can be large; an effect the other way counts as inactive or inconclusive. Unless noted, % is set by controls: 0 for no effect and ±100 for the full control effect; potency is the fitted concentration of half-maximal effect.
SMILES,HT1080 IDH1KD tx,HT1080-NT tox,KB-V1 cytotox,KB-3-1 tox,TDP1 cell noCPT,DT40 TDP1 CPT
CN(C)S(=O)(=O)c1cccc(NC(=O)CSc2nc3ccccc3n2-c2ccccc2)c1,?,-23%,2.3µM*,?,26µM*,?
Cc1ccc(C(C)C)c(OCC(=O)N/N=C/c2cccn2C)c1,-5%,-4%,i,i,15µM*,?
Cc1ccc(-n2nnnc2SCC(=O)NCCc2ccccc2)cc1C,.,.,i,i,-9%,-17%
CCN(CC)CCNc1ccc(CO)c2oc3ccccc3c(=O)c12,-17%,?,?,?,8.2µM*,8.2µM*
Cc1ccc(C(NC(=O)C2CCN(Cc3ccc(Oc4ccccc4)cc3)CC2)c2ccccn2)cc1 (configuration not stated),21µM*,15µM*,i,i,23µM*,?
CCOCCCN(C)C1CCN(C(=O)c2oc3ccccc3c2NC(=O)c2ccc(F)cc2)CC1,4%,2%,i,i,-9%,?
Cc1ccc(C2C(=O)N(C3CCCCCC3)CC(=O)N2CCC2=CCCCC2)cc1 (configuration not stated),.,.,.,.,21µM*,?
CN1CCN(S(=O)(=O)c2ccc(N3CCN(S(=O)(=O)/C=C/c4ccccc4)CC3)nc2)CC1,-12%,-21%,i,i,?,18µM*
O=c1[nH]c2ccccc2nc1/C=C/c1ccc(O)cc1,-24%,-1%,?,i,15µM*,?
C=C1C(=O)O[C@@H]2[C@H]3O[C@]3(C)CCC=C(C)CC[C@@H]12,.,.,.,.,2.1µM*,3µM*
CCc1c(C)sc(NC(=O)c2cc(-c3ccco3)on2)c1C#N,-3%,10%,i,i,-18%,-19%
O=C(CCNS(=O)(=O)c1ccc2c(c1)CCN2C(=O)C1CC1)N1CCN(c2cccc(C(F)(F)F)c2)CC1,.,.,i,?,1.6µM*,2.1µM*
CCN(CC)CCNc1ccc(CO)c2sc3ccccc3c(=O)c12,21µM*,12µM*,?,16µM*,1.2µM*,0.58µM*
c1cc(-c2cc3nc(NC4CCCCC4)ccn3n2)ccc1OCCN1CCOCC1,21µM*,21µM*,?,?,3.3µM*,3.3µM*
C/C(=N\O)c1ccc2c(c1)OCCO2,-1%,2%,i,i,3.7µM*,-4%
CC1Cc2ccccc2N1c1ncnc2c1nnn2Cc1ccccc1Cl (configuration not stated),2%,-3%,i,i,?,?
CCc1cc(=O)oc2cc(C)c(CN3CCCC(C)C3)c(O)c12 (configuration not stated),-15%,5%[9.24 µM],?,i,?,?
Cc1ccccc1[C@@H](NC(=O)OC(C)(C)C)C(=O)OC(C)(C)C,8%,16%,i,i,-23%,-5%
Cc1cc(NC(=O)COc2ccc3oc4ccccc4c3c2)no1,-8%,-8%,i,i,21µM*,?
CN(C)CCNC(=O)c1ccc(-n2c(-c3ccccc3)cc3c2CCCC3)cc1,.,.,.,.,16µM*,?
Cc1ccc2c(c1)-c1nc(-c3ccc4c(c3)NC(=O)CO4)cc(-c3ccc(F)cc3)c1CO2,.,.,i,i,4.6µM*,5.8µM*
CCOC(=O)[C@]12CCCC=C1N(CCC1=CCCCC1)C(=O)[C@H](CC(=O)NCc1cccc3ccccc13)C2,-25%,-29%,?,?,16µM*,?
O=C(C=Cc1cccs1)c1cccs1,-3%,-8%,i,i,26µM*,?
Nc1ccccc1SC1CC(=O)N(c2ccc(Cl)c(Cl)c2)C1=O (configuration not stated),-10%,0%,i,i,13µM*,26µM*
CNc1c(Br)cc(C=O)cc1Br,.,.,i,i,-29%,?
SMILES,HT1080 IDH1KD tx,HT1080-NT tox,KB-V1 cytotox,KB-3-1 tox,TDP1 cell noCPT,DT40 TDP1 CPT
Cc1ccccc1NC(=O)COC(=O)/C=C/c1cn(-c2ccccc2)nc1-c1cccnc1,0%,3%,i,i,?,-1%
CC(=O)N1CCN(C(=O)CCCNC(=O)c2ccc(Cl)cc2)CC1,15%,0%,?,i,1%,18%
CCCS(=O)(=O)Nc1ccc(Nc2c3ccccc3nc3ccccc23)c(OC)c1,?,-9%,23µM*,?,0.16µM*,0.16µM*
C=CCN(c1ccc(C(=O)Nc2ccc(C)cc2)cc1)S(C)(=O)=O,-5%,5%,i,i,-12%,5%
O=C(O)c1ccc(Cn2cnc3c(=O)[nH]cnc32)cc1,10%,12%,i,i,0%,7%
CSc1ncnc2c1ncn2CCCNCCCc1ccccc1,-5%,-3%,i,i,8%,6%
COCCCNC(=O)c1oc2ccc(S(=O)(=O)N3CCOCC3)cc2c1C,1%,-4%,i,i,-23%,1%
C=Cc1cccc(NC(=O)c2ccc(NC(=O)c3ccco3)cc2)c1,-10%,-4%,i,i,6.5µM*,15µM*
Cc1ccc(CNC(=O)c2nn(C)c3c2CSc2ccc(C)cc2-3)cc1,.,.,i,i,?,?
NS(=O)(=O)c1cc2c(cc1Cl)N[C@@H]([C@@H]1C[C@@H]3C=C[C@H]1C3)NS2(=O)=O,.,.,.,.,-3%,5%
O=C(OCC(=O)N1CCCCC1)c1ccc2c(c1)C(=O)N(Cc1ccco1)C2=O,1%,4%[9.24 µM],i,i,15%,-15%
CCc1nc2nc(C)cc(Nc3cccc(C)c3C)n2n1,.,.,i,i,-16%,?
